{
  "source": "PubChem BioAssay (NCATS)",
  "note": "Records with an inconclusive call do not appear. Where a call stands in place of a potency, no number is given. Calls of active or inactive are those of the source. The call rests on the fitted dose curve; in most records, active means well fitted inhibition curve with a large enough effect; inconclusive means small, poorly fitted or top-dose-only effect, or effect the other way; inactive means flat fitted curve, though single readings scatter. Potency means the concentration at half of the fitted maximal effect.",
  "data": [
    {"molecular_target": "ATP-dependent 6-phosphofructokinase (Trypanosoma brucei brucei) (UniProt O15648)", "sequence (O15648 whole entry, looked up)": "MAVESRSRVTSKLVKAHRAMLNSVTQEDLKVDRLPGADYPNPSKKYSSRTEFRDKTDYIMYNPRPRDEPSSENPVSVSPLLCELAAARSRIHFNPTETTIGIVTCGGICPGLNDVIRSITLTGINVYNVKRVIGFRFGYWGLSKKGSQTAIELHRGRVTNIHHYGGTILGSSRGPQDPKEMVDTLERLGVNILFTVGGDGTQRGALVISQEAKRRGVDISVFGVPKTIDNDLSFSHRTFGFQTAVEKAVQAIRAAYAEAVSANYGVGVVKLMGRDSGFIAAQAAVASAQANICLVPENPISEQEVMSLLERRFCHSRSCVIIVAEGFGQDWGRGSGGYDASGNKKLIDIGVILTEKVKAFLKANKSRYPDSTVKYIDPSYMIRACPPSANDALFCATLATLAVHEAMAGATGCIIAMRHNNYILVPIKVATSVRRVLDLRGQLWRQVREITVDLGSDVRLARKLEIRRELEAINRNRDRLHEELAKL", "test": "qHTS Assay to Find Inhibitors of T. brucei phosphofructokinase: hit validation (AID 492961)", "settings": "T. brucei PFK, ADP-Glo luminescence; series mostly up to 51.4 µM", "method_in_brief": "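Luminescence from ADP-Glo reports ADP generated as T. brucei PFK (1.25 nM) phosphorylates 0.5 mM fructose-6-phosphate using 0.1 mM ATP. Reactions ran 45 min at room temperature, pH 8.0.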", "values": [
      {"smiles": "FCOC(C(F)(F)F)C(F)(F)F", "Potency": "inactive"},
      {"smiles": "FC(F)(F)C(F)(F)C(F)(F)C(F)(F)C(F)(F)F", "Potency": "inactive"},
      {"smiles": "CC/C=C\\C/C=C\\C/C=C\\C/C=C\\C/C=C\\CCCC(=O)O", "Potency": "inactive"},
      {"smiles": "OCC1(CO)COC(C(Cl)(Cl)Cl)OC1", "Potency": "inactive"},
      {"smiles": "CS(=O)(=O)c1ccc([C@@H](O)[C@@H](COC(=O)CN)NC(=O)C(Cl)Cl)cc1", "Potency": "inactive"},
      {"smiles": "c1ccc2ccccc2c1", "Potency": "inactive"},
      {"smiles": "CCN(CC)C(=O)c1cccnc1", "Potency": "inactive"},
      {"smiles": "CC(C)C1=CC2=CC[C@@H]3[C@](C)(CCC[C@@]3(C)C(=O)O)[C@H]2CC1", "Potency": "inactive"},
      {"smiles": "OCC(O)CO", "Potency": "inactive"},
      {"smiles": "C/C(=C\\C(=O)OCCCCCCCCC(=O)O)C[C@@H]1OC[C@H](C[C@@H]2O[C@H]2[C@@H](C)[C@H](C)O)[C@@H](O)[C@H]1O", "Potency": "inactive"},
      {"smiles": "CC(C)O", "Potency": "inactive"},
      {"smiles": "CC(=O)Oc1cc(C(F)(F)F)ccc1C(=O)O", "Potency": "inactive"},
      {"smiles": "C=C1C(CCl)(CCl)C2(Cl)C(Cl)C(Cl)C1(Cl)C2(Cl)Cl", "note": "(configuration not stated)", "Potency": "inactive"},
      {"smiles": "CCCCCCCCCCCCOCCCN", "Potency": "inactive"},
      {"smiles": "CC(C)OC(=O)Nc1ccc2nc(-c3cscn3)[nH]c2c1", "Potency": "inactive"},
      {"smiles": "CCCCCCOC(=O)c1cccnc1", "Potency": "inactive"},
      {"smiles": "COc1ccc(C(=O)c2ccc(C)cc2)c(O)c1", "Potency": "inactive"},
      {"smiles": "O=C(NNCNNC(=O)c1ccncc1)c1ccncc1", "Potency": "inactive"},
      {"smiles": "S=C1SCN(Cc2ccccc2)CN1Cc1ccccc1", "Potency": "inactive"},
      {"smiles": "NCC(O)CC(=O)O", "note": "(configuration not stated)", "Potency": "inactive"},
      {"smiles": "CC12CCC(C[N+](C)(CCC[N+](C)(C)C)C1)C2(C)C", "note": "(configuration not stated)", "Potency": "inactive"},
      {"smiles": "COC(=O)c1ccccc1O", "Potency": "inactive"},
      {"smiles": "Cc1ncc(C[n+]2csc(CCO)c2C)c(N)n1", "Potency": "inactive"},
      {"smiles": "CO/N=C(/C(=O)N[C@@H]1C(=O)N2C(C(=O)O)=C(COC(N)=O)CS[C@H]12)c1ccco1", "Potency": "inactive"},
      {"smiles": "O=[n+]1ccn([O-])c2ccccc21", "Potency": "inactive"},
      {"smiles": "C[Se]CC[C@H](N)C(=O)O", "Potency": "inactive"},
      {"smiles": "Cc1nc(NS(=O)(=O)c2ccc(N)cc2)nc(C)c1Br", "Potency": "inactive"},
      {"smiles": "C[C@H]1O[C@@H](O[C@H]2[C@@H](O)C[C@H](O[C@H]3[C@@H](O)C[C@H](O[C@H]4CC[C@@]5(C)[C@H](CC[C@@H]6[C@@H]5C[C@@H](O)[C@]5(C)[C@@H](C7=CC(=O)OC7)CC[C@]65O)C4)O[C@@H]3C)O[C@@H]2C)C[C@H](O)[C@@H]1O", "Potency": "inactive"},
      {"smiles": "CCN(CC)CCC(=O)N1c2ccccc2Sc2ccc(C(F)(F)F)cc21", "Potency": "inactive"},
      {"smiles": "CC(C)CCCCCCc1ccc(O)cc1", "Potency": "inactive"},
      {"smiles": "Cc1cc(=O)c(C(=O)N[C@@H](C(=O)N[C@@H]2C(=O)N3C(C(=O)O)=C(CSc4nnnn4C)CS[C@H]23)c2ccc(O)cc2)c[nH]1", "Potency": "inactive"},
      {"smiles": "Nc1nc(=O)n([C@@H]2CS[C@H](CO)O2)cc1F", "Potency": "inactive"},
      {"smiles": "CO/N=C(\\C(=O)N[C@@H]1C(=O)N2C(C(=O)[O-])=C(C[n+]3cccc4c3CCC4)CS[C@H]12)c1csc(N)n1", "Potency": "inactive"},
      {"smiles": "CC(C)(CO)[C@@H](O)C(=O)NCCC(=O)NCCSSCCNC(=O)CCNC(=O)[C@H](O)C(C)(C)CO", "Potency": "inactive"},
      {"smiles": "Cn1c(O)c(N=NC(N)=S)c2ccccc21", "Potency": "inactive"},
      {"smiles": "O=C(OC1C[C@@H]2CC3C[C@H](C1)N2CC3=O)c1c[nH]c2ccccc12", "note": "(some centres not stated)", "Potency": "inactive"},
      {"smiles": "Cc1cc(-c2ccc(N=Nc3c(S(=O)(=O)O)cc4cc(S(=O)(=O)O)cc(N)c4c3O)c(C)c2)ccc1N=Nc1c(S(=O)(=O)O)cc2cc(S(=O)(=O)O)cc(N)c2c1O", "Potency": "28.2 µM (active)"}
    ]}
  ]
}
